Source: PubChem BioAssay
In the library only some 3.6% were active in any assay of this set; here they are far more common.
Pf apPOL block – Pf-apPOL DNA polymerase inhibition. 210,000 compounds, 0.25% hits. inhibition, % at 10 µM. AID 1794808. Recombinant Pf-apPOL, molecular beacon fluorescence, 1.5 h
mHTT-CaM PPI inh – disrupts binding of mutant huntingtin to calmodulin. AlphaScreen His-mHTT/GST-CaM binding, luminescence. inhibition, % at 15 µM. 190,000 compounds, 3.6% hits. AID 1671202;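 note: 0% = both proteins with DMSO and 100% = one protein alone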
Target sequence (P42858 whole entry, looked up, stated change not applied): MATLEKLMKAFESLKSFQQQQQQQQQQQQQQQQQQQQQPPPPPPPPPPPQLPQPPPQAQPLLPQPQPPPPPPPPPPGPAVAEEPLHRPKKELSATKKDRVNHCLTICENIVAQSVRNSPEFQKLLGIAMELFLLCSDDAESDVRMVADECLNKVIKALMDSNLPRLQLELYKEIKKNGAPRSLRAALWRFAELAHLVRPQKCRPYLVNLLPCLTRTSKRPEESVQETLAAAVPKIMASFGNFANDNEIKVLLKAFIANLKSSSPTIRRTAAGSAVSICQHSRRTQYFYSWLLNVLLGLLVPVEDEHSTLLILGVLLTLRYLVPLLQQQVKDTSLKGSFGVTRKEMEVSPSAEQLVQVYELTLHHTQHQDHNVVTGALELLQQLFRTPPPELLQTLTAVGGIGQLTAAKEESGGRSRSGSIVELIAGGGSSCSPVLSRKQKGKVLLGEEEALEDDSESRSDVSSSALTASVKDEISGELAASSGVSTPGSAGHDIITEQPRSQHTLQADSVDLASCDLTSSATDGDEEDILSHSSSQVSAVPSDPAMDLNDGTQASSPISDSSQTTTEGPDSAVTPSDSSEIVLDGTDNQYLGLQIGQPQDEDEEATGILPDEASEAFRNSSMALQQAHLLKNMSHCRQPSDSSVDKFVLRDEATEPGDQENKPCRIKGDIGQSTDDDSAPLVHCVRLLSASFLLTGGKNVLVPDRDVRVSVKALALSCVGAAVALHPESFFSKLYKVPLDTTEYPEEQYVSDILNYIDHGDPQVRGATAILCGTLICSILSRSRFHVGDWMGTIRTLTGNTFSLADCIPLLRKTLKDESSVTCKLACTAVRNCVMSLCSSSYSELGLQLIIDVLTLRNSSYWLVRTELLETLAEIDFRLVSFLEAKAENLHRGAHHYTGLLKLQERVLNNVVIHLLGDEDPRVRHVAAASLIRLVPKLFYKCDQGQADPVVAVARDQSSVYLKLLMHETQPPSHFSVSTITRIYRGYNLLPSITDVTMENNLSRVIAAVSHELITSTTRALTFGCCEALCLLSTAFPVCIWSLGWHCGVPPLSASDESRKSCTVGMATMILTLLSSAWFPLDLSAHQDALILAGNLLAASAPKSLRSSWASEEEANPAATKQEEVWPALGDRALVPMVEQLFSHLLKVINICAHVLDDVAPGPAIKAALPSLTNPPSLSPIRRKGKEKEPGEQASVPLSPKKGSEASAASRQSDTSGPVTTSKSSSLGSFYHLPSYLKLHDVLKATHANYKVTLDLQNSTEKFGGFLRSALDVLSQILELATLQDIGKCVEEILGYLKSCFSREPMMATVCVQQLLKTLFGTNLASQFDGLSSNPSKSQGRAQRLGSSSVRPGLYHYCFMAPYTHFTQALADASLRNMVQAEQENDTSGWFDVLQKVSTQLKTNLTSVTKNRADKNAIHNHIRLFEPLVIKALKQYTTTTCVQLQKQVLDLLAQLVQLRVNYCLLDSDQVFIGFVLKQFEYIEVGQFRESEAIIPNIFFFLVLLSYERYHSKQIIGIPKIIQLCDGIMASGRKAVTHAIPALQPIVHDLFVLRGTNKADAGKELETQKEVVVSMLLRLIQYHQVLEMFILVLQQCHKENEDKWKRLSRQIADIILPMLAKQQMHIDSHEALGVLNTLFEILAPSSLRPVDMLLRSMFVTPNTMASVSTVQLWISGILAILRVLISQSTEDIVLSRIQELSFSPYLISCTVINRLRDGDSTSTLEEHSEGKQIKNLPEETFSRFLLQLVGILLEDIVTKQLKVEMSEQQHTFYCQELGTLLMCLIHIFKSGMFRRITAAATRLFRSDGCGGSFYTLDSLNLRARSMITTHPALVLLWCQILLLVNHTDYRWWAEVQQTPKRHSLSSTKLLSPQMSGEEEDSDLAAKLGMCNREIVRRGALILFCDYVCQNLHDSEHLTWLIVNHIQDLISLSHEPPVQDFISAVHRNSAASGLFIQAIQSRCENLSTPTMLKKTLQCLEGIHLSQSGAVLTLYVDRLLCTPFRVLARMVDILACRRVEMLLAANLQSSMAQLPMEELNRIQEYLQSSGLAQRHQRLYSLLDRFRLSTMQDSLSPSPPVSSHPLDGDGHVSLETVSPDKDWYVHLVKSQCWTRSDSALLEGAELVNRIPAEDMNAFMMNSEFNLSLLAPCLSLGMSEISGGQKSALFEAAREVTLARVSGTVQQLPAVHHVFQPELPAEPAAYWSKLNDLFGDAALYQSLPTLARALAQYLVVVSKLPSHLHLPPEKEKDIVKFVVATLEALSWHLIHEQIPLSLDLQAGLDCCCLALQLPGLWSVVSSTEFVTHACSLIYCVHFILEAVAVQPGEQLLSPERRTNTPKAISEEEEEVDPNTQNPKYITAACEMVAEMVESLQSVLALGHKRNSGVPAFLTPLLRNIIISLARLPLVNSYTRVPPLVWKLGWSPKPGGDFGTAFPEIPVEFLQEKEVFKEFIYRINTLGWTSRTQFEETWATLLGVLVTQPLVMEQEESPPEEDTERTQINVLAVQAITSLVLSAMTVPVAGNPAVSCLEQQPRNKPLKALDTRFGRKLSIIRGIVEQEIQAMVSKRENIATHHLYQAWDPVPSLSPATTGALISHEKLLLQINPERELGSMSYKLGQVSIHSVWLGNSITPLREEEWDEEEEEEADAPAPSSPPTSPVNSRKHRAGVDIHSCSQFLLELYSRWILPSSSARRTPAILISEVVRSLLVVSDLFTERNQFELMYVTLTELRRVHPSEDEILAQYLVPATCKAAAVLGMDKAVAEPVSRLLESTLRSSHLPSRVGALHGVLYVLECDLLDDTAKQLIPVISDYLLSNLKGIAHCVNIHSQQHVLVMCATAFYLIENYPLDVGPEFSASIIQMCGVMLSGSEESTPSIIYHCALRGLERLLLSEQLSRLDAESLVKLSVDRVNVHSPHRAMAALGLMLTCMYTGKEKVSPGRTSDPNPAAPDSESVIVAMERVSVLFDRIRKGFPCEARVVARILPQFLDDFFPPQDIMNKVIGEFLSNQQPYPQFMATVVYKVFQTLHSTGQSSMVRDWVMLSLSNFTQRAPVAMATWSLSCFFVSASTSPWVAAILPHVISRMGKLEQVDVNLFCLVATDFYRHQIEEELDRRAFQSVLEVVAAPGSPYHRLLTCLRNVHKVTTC
The depositor's hits bear a star; i = inactive; x = no result given; + = active, no number. Cut-off read from the data, not from the text of the source: active = inhibition above about 50%; inactive = the rest.

SMILES | Pf apPOL block | mHTT-CaM PPI inh
O=C(OCc1cc(-c2ccc(F)cc2F)on1)c1ccc(=O)oc1 | 81* | 100*
Cn1nc(COCc2ccc(Cl)cc2)c2c1CCN(C(=O)Nc1ccccc1)C2 | -1 | 44
COc1ccc(-n2nc3c(c2NC(=O)/C=C/c2ccc(OC)c(OC)c2)CS(=O)(=O)C3)cc1 | -2 | 13
CC1=NN(C(=O)c2ccccc2Br)C(O)(c2ccccc2)C1 (stereo not drawn) | -3 | 1
CC(=O)Nc1cccc(N=Cc2cc(Cc3ccccc3Cl)cc([N+](=O)[O-])c2O)c1 | -3 | 98*
CCN1CCCC(NS(=O)(=O)c2ccc(Cl)c(Cl)c2)C1 (stereo not drawn) | 1 | -4
O=C(Nc1ccccc1-c1nc2ccccc2[nH]1)c1ccccc1I | -8 | 12
O=C(Nc1cccc(F)c1)c1ccc(N2CCC(NCc3cc(Cl)ccc3O)C2)nc1 (stereo not drawn) | -4 | 70*
Nc1nc(=S)n2c(n1)oc1ccccc12 | x | -6
COC(=O)C(C)Oc1cc(C)cc2oc(=O)cc(-c3ccccc3)c12 (stereo not drawn) | -4 | -7
COCC(=O)N1CCN(c2nc(CN3CCOCC3)cs2)CC1 | -2 | -5
COc1ccc(CCNC(=O)CC23CC4CC(C2)CC(c2ccccc2)(C4)C3)cc1OC | -4 | 20
O=S(=O)(c1ccc(-c2csc(=Nc3ccc(F)cc3)n2CCCO)cc1)N1CCOCC1 | -2 | 47
CN1CCCc2cc(CCNS(=O)(=O)c3cccs3)ccc21 | -5 | 51*
COc1ccc(C2CC(=O)Oc3c(C(C)C)ccc(C)c32)cc1 (stereo not drawn) | -7 | -36
CCN1c2cc(C)ccc2-n2cccc2C12CCN(C(=O)c1ccc(F)cc1)CC2 | 1 | 85*
Cc1nn(Cc2nnn(CC(=O)NN=Cc3ccc(Cl)cc3)n2)c(C)c1Br | -3 | x
COc1ccc(C=Nc2ccc3c(c2)nc(C)n3C)cc1 | 69* | 6
CC(C)(C)NC(=O)c1nn2c(c1Cl)NC(c1ccccc1)CC2C(F)(F)F (stereo not drawn) | 2 | 11
CCC(=O)N1CCc2sc(S(=O)(=O)N3CCN(c4ccc(C)cc4)CC3)cc2C1 | -5 | 13
COc1ccc(CNC(=O)C2CCN(Cc3ccc4c(c3)OCO4)CC2)cc1 | -6 | -1
Cc1nc(-n2c(C)ccc2C)sc1C(=O)NC(C)C | 0 | 6
COc1cc(O)c(CN2CCN(C)CC2)c2oc(-c3ccccc3)cc(=O)c12 | -9 | -4
Cn1nc(-c2nc(C3CC3)no2)c2c1CCN(C(=O)c1ccc(Cl)cc1)C2 | -2 | -8
COc1ccc(CNC(=O)c2ccc(-c3ccnc(N4CCCCC4)n3)cc2)cc1 | -1 | -11
SMILES | Pf apPOL block | mHTT-CaM PPI inh
O=C1CC(c2cccs2)CC2=C1C(c1ccc(F)cc1)Nc1ccccc1N2 (stereo not drawn) | -19 | 18
CN(C)c1cccc(C(=O)N2CCC(CCOCc3ccccc3F)CC2)c1 | -3 | 57*
O=C1N(Cc2ccccc2)c2ccccc2C12Oc1ccccc1C1CC(c3ccco3)=NN12 (stereo not drawn) | 4 | 32
CC(C)(C)c1ccc(C(=O)Nc2ccc(S(=O)(=O)Nc3ncccn3)cc2)cc1 | -4 | -2
Cc1cc(N=C2NC(=O)/C(=C/c3cccnc3)S2)ccc1Cl | 0 | -1
Cc1cc2c(N3CCC(C(=O)Nc4ccc(F)cc4Cl)CC3)nccc2s1 | -2 | -3
O=C(c1ccc(F)cc1)c1nc2c(n1O)CCCCC2 | -4 | 15
Cc1ccc(C2=N/C(=C\c3ccc(C)o3)C(=O)O2)cc1 | -1 | 9
COc1ccc(CNC(=O)c2cnn3c2NC(c2ccc(OC)cc2)CC3C(F)(F)F)cc1 (stereo not drawn) | -1 | 19
COc1ccc(C(/C=C2\N(C)c3ccccc3C2(C)C)C[N+](=O)[O-])cc1 (stereo not drawn) | 0 | 50
O=C(Cc1cccc(F)c1)N1CCCC1c1nc(-c2cccc(Cl)c2)no1 (stereo not drawn) | 1 | 1
COc1ccccc1/C=C/C=C1/N=C(c2cc([N+](=O)[O-])ccc2OC)OC1=O | -7 | 43
COc1ccc(Cl)cc1NC(=O)CSC1=C(C#N)C(c2ccco2)C(C(N)=O)=C(C)N1 (stereo not drawn) | -8 | 54*
COc1cccc2c1OC(c1ccc(F)c(F)c1)N1N=C(c3ccco3)CC21 (stereo not drawn) | -18 | 14
COC(=O)/C(C#N)=C/c1nccn1C | x | -4
O=C(Nc1nc(-c2ccccn2)cs1)c1ccc([N+](=O)[O-])o1 | -55 | 74*
COc1ccc(NC(=O)c2c(NCc3ccccn3)sc3c2CCCC3)c(OC)c1 | -18 | 53*
CC(C)(C)n1nc2c(c1NC(=O)c1ccco1)CS(=O)C2 (stereo not drawn) | 6 | 2
CN(C)c1ccc(Nc2nc(-c3cccnc3)cs2)cc1 | -8 | 6
S=c1[nH]nc(-c2ccncc2)n1/N=C/C=C/c1ccco1 | x | i
COc1ccc(Cl)cc1NC(=O)N1CCC2(CC1)Nc1cc(F)ccc1-n1cccc12 | -2 | 55*
O=C1CSC(c2cn(-c3ccccc3)nc2-c2ccc(Cl)cc2)N1Cc1ccco1 (stereo not drawn) | -6 | 90*
COc1ccc(NCc2ccccc2[N+](=O)[O-])cc1OC | 4 | 64*
CCNC(=O)N1CCCC(c2cccc(C(=O)NCc3ccc(N(C)C)cc3)c2)C1 (stereo not drawn) | -4 | 54*
O=[N+]([O-])c1cccc(C2Nc3c(cccc3[N+](=O)[O-])C3C=CCC32)c1 (stereo not drawn) | -6 | 72*
SMILES | Pf apPOL block | mHTT-CaM PPI inh
COc1ccc(CCNS(=O)(=O)c2ccc3[nH]c4c(c3c2)CCCC4)cc1OC | -4 | 47
COc1ccc(O)c(C(=O)CC(=O)c2cccc(C)c2)c1 | -1 | 59*
Oc1ccccc1C=Nc1cccc(N=Cc2ccccc2O)c1 | -3 | 71*
Cc1ccc(S(=O)(=O)N2CCC(Oc3cccc(C(F)(F)F)c3)CC2)cc1 | -10 | 95*
Cc1ccc(C)c(S(=O)(=O)Nc2ccc3oc(=O)sc3c2)c1 | 73* | 24
Cc1ccc(OCc2nnc(SCC(=O)NCc3ccccc3)o2)cc1 | -3 | -1
Cc1ccnc(NC(=O)C2CCCN(c3cc(-n4cccn4)ncn3)C2)c1 (stereo not drawn) | -2 | 49
NC1=NC(=Nc2ccccc2)c2ccccc21 | -2 | 3
CN(Cc1ccccc1)S(=O)(=O)c1ccc2[nH]c3c(c2c1)CCCC3 | -4 | 71*
Cc1cc(Br)c2c3c(c(N)c(=O)[nH]c13)-c1ccccc1C2=O | -2 | 29
Cc1ccccc1C(=O)Nc1ccc(O)c(-c2nc3ccccc3s2)c1 | -5 | 10
O=C(NCc1ccccc1)c1cc(-c2ccc(F)cc2)ns1 | -3 | -34
CC(=O)NC1=NN(C(C)=O)C(c2ccc(OCc3ccccc3)cc2)S1 (stereo not drawn) | -3 | 68*
COc1ccccc1Oc1c(C(F)(F)F)oc2c(CN3CCCC(C)C3)c(O)ccc2c1=O (stereo not drawn) | -7 | 14
O=C1CCN(Cc2ccccc2)CCN1[C@H](COc1ccccc1)c1ccccc1 | -4 | 85*
C=CCNC(=O)C1CCN(c2ncnc3c2oc2ccccc23)CC1 | -7 | -4
C=CCN(c1ccccc1)C(C(=O)NC1CCCCC1)c1cc2c(cc1[N+](=O)[O-])OCO2 (stereo not drawn) | -1 | 28
COc1ccc(Nc2nc(-c3ccc(F)cc3F)cs2)cc1 | -2 | 4
CCn1cc(C(=O)Nc2ccccc2OC)c(=O)c2ccc(C)nc21 | -3 | 2
O=C(NCCN1CCOCC1)C1CCCN(c2ncnc3c2nc2n3CCCCC2)C1 (stereo not drawn) | 2 | 1
Cc1ccc(S(=O)(=O)N(CC(=O)Nc2cccnc2)c2ccc(C)cc2C)cc1 | -1 | 25
N#Cc1c(-c2ccco2)cc(-c2ccco2)[nH]c1=O | 93* | x
O=S1(=O)N=CN(c2cccc(Cl)c2)c2ncccc21 | -1 | -1
